We go through 18 compounds from PubChem BioAssay (NCATS).

For experiment [1], the target named is Ubiquitin carboxyl-terminal hydrolase 1 (Homo sapiens) (UniProt O94782). As to the kind of experiment: Inhibitors of USP1/UAF1: Pilot qHTS (AID 504865).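 Also: rhodamine fluorescence freed from ubiquitin-rhodamine substrate followed over time; top concentration of the series differs between compounds; nearly all actives have a fitted effect of over 35% in size.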 Conditions: purified USP1/UAF1, Ub-rhodamine cleavage fluorescence; series mostly up to 114 µM. In short, it runs like this: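 In 50mM HEPES pH 7.8 containing 0.5mM EDTA, 1mM TCEP, 0.1 mg/ml BSA and 0.01% Tween-20, 1nM USP1/UAF1 is exposed to compound for 15 min, then Ub-Rho (150nM final) is added and fluorescence is read over time.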
Background: In qHTS, concentration-response curves come from the screen itself.

Experiment [2] is described as follows: Nrf2 qHTS screen for inhibitors: Validation (AID 493153; active = well fitted inhibition curve with a large enough effect in the main read-out, with a control signal flat, not every such curve was filed as active). As to conditions: A549 ARE-Fluc reporter, 18-24 h; viability change: measured here: cytotoxicity max response; luciferase luminescence, at 46.1 µM (top of the series). An outline of the steps: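 A549 cells carrying an ARE-driven firefly luciferase reporter, in 5% FBS OPTI-MEM, were treated with compounds in concentration-response for 18-24 h at 37°C. Viability was read by CellTiter-Fluor fluorescence, then Nrf2 activity by luciferase luminescence.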

Experiment [3] deals with Galactokinase (Homo sapiens) (UniProt P51570). As to the kind of experiment: qHTS Validation Assay for Inhibitors of Human Galactokinase (GALK) (AID 493189). As to conditions: purified human GALK enzyme activity, qHTS 7-point titration; series mostly up to 57.5 µM. An outline of the steps: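 5 nM GALK / 100 uM galactose / 35 uM ATP, 20 mM HEPES pH8.0, 5 mM MgCl2, 60 mM NaCl, 1 mM DTT, 0.01% BSA (final). RT 1 h; Kinase-Glo Plus luminescence.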

Experiment [4] can be described thus: Validation screen for small molecules that induce DNA re-replication in SW480 colon adenocarcinoma cells (AID 504364). As to conditions: DNA re-replication phenotype (high-content imaging); series mostly up to 46.1 µM. In short, it runs like this: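 SW480 cells seeded at 250 per well were exposed to compound or DMSO for 48 hr at 37 C, 5% CO2, then stained with Hoechst for 40 min. DNA content per nucleus was imaged (405 nm ex, 500-530 nm em).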

Experiment [5] addresses Peptidyl-prolyl cis-trans isomerase NIMA-interacting 1 (Homo sapiens) (UniProt Q13526). As to the kind of experiment: qHTS Validation Assay to Find Inhibitors of Pin1 (AID 504536; active = well fitted inhibition curve with a large enough effect in the polarisation, with a control signal flat, not every such curve was filed as active; the % refers to the polarisation). As to conditions: Pin1 fluorescence polarization peptide binding assay; series mostly up to 57.5 µM. An outline of the steps:
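Fluorescence polarization competition: compounds (titration) displace HiFluor-488-labeled Pin1-1b peptide from Pin1 (0.3 uM final) in pH 7.5 HEPES buffer with DTT, 10 min at room temperature; %Activity normalized to no-enzyme wells, curves fitted.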

Experiment [6] deals with Phosphoglycerate kinase, glycosomal (Trypanosoma brucei brucei) (UniProt P07378). As to the kind of experiment: qHTS Validation Assay to Find Inhibitors of Phosphoglycerate Kinase (AID 504547). As to conditions: enzymatic PGK inhibition, coupled luminescence read-out; series mostly up to 57.5 µM. In short, it runs like this: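 PGK activity was coupled to GAPDH (100nM final), which generates the unstable substrate 1,3-bisphosphoglycerate in-well. Reactions ran 60 minutes at room temperature in 100mM TEA pH 7.6, 5mM MgCl2, 0.01% Tween-20, then Kinase-Glo Plus luminescence was read.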

The target in experiment [7] is phosphoglycerate mutase (Leishmania major) (UniProt Q4Q090). As to the kind of experiment: qHTS Validation Assay to Find Inhibitors of Phosphoglycerate Mutase (AID 504548). Conditions: biochemical enzyme activity; series mostly up to 57.5 µM. An outline of the steps: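 Lm PGAM 1.25nM final; 100 mM TEA pH 7.6, 5 mM MgCl2, 0.01% Tween-20; 45 min RT; Kinase-GloPlus, 10 min; end-point luminescence. Enzyme-free wells as negative controls.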

Experiment [8] is described as follows: qHTS for Inhibitors of ATXN expression: Validation (AID 588378). Also: nearly all actives have a fitted effect of over 75% in size. As to conditions: cell-based ATXN2 expression reporter assay, luminescence; series mostly up to 57.1 µM. In short, it runs like this: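 Compounds were pinned onto attached HEK293 cells carrying an ATXN2-firefly luciferase construct and incubated 24 hrs at 37 degrees C. Each well then received a fluorescent viability reagent followed by luciferase substrate for end-point luminescence.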

For experiment [9], the target named is DNA dC->dU-editing enzyme APOBEC-3G (Homo sapiens) (UniProt Q9HC16). As to the kind of experiment: qHTS for inhibitors of Vif-A3G interactions: Validation (AID 588379). Conditions: Vif-A3G protein interaction assay; series mostly up to 46.1 µM. An outline of the steps:
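HeLa cells stably expressing Vif and A3G-eYFP, 700 cells/well, incubated overnight at 37 deg C, then exposed to compound overnight at 37 deg C. Inhibition of Vif-mediated degradation read as increased yellow fluorescence (Ex 488/Em 500-530) by laser-scanning cytometry.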

The target of experiment [10] is Estrogen receptor (Homo sapiens) (UniProt P03372). As to the kind of experiment: qHTS assay for small molecule antagonists of estrogen receptor alpha signaling (AID 588513; active = well fitted curve in the direction sought with a large enough effect in the signal ratio, with a control signal flat, not every such curve was filed as active; the % refers to the signal ratio; also: potency is read from the fitted curve at half-maximal effect). Conditions: ER-alpha-UAS-bla HEK293, beta-lactamase ratio, antagonist mode; series mostly up to 76.9 µM. In short, it runs like this: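 Fluorescence from CCF4 substrate after 2 h at room temperature gave reporter activity; cells had been exposed to compound and 0.5nM 17-beta-estradiol for 18 h at 37 C. Hill-equation fitting yielded IC50 and maximal response.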

Inconclusive results are not listed. Entries that show only a call come without a potency. Calls of active or inactive are those of the source. Unless noted, calls follow the shape of the dose curve; as a rule, active = well fitted curve in the direction sought with a large enough effect; inconclusive = small, poorly fitted or top-dose-only effect, or another doubt; inactive = no such curve, though single readings can be large; an effect the other way counts as inactive or inconclusive.

Chain of Galactokinase (Homo sapiens) (P51570 whole entry, looked up): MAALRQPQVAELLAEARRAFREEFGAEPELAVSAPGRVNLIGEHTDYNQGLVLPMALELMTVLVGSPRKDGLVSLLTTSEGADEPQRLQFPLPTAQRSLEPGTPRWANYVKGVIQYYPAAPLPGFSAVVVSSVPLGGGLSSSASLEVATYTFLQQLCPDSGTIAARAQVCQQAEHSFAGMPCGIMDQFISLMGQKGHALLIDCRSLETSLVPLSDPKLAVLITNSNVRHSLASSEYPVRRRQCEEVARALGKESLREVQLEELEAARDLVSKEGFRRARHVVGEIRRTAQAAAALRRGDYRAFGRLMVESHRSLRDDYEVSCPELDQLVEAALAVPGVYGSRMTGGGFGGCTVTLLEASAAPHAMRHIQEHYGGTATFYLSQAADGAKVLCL
Chain of Ubiquitin carboxyl-terminal hydrolase 1 (Homo sapiens) (O94782 whole entry, looked up): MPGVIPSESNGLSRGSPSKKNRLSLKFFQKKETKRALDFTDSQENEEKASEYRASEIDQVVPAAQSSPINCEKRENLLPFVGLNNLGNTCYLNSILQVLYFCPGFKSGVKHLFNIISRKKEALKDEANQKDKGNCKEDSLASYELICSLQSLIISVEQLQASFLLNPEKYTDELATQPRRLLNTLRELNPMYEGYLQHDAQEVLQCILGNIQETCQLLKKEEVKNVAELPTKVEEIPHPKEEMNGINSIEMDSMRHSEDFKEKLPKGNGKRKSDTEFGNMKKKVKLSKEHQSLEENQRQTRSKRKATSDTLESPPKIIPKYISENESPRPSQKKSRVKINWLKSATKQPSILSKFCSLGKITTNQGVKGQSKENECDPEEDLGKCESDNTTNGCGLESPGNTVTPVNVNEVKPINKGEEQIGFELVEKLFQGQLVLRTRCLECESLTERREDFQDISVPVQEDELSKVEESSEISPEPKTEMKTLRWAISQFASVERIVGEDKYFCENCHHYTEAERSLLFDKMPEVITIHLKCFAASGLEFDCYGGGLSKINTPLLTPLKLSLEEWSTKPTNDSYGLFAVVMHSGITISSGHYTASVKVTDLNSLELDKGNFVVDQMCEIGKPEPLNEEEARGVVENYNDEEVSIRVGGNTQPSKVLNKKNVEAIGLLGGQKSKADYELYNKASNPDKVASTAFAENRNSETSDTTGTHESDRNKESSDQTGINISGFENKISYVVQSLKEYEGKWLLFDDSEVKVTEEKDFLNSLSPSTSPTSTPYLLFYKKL
Chain of DNA dC->dU-editing enzyme APOBEC-3G (Homo sapiens) (Q9HC16 whole entry, looked up): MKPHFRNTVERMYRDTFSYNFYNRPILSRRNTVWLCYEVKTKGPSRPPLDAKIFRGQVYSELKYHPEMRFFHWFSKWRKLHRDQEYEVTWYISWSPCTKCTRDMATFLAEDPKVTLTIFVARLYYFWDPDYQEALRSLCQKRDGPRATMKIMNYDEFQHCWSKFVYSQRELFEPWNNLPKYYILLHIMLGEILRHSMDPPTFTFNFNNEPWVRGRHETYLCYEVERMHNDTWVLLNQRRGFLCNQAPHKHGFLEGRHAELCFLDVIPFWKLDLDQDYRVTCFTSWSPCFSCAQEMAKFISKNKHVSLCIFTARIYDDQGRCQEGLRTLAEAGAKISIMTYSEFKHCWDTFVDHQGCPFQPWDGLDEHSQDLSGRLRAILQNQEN
Chain of phosphoglycerate mutase (Leishmania major) (Q4Q090 1-553): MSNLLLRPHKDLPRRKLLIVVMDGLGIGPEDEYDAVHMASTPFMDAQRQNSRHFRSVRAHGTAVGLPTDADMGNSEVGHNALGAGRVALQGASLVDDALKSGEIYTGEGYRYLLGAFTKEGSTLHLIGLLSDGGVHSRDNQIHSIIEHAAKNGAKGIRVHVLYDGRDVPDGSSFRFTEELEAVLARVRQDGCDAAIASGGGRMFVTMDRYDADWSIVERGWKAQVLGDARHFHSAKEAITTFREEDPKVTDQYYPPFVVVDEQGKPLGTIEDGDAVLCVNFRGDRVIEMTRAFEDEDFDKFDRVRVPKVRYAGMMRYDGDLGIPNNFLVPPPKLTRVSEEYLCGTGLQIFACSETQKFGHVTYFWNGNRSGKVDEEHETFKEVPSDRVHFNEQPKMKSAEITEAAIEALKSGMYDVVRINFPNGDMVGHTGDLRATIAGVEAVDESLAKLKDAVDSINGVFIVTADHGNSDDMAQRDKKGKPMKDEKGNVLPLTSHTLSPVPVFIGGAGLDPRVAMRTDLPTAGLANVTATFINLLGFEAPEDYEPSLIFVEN
Chain of Estrogen receptor (Homo sapiens) (P03372 whole entry, looked up): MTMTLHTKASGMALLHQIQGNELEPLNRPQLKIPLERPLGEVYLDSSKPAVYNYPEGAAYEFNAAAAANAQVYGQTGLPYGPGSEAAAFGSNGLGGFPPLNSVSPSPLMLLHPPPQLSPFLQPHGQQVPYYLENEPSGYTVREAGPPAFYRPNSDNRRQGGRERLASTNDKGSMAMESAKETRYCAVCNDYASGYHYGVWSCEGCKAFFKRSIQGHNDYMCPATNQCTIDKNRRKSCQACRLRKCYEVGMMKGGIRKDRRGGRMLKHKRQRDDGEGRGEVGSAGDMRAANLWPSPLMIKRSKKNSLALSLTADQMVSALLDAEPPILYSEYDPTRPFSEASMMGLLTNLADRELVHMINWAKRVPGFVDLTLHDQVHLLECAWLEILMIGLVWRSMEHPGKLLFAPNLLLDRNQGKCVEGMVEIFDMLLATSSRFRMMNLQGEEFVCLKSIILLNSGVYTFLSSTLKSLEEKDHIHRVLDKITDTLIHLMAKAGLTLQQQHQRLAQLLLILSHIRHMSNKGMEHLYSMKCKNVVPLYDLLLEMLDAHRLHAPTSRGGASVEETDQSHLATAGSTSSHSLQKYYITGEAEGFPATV
Chain of Peptidyl-prolyl cis-trans isomerase NIMA-interacting 1 (Homo sapiens) (Q13526 whole entry, looked up): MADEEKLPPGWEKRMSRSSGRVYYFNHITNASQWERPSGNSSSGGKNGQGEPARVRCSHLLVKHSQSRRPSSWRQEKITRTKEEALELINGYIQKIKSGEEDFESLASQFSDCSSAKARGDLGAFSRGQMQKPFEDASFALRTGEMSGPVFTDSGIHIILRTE
Chain of Phosphoglycerate kinase, glycosomal (Trypanosoma brucei brucei) (P07378 whole entry, looked up): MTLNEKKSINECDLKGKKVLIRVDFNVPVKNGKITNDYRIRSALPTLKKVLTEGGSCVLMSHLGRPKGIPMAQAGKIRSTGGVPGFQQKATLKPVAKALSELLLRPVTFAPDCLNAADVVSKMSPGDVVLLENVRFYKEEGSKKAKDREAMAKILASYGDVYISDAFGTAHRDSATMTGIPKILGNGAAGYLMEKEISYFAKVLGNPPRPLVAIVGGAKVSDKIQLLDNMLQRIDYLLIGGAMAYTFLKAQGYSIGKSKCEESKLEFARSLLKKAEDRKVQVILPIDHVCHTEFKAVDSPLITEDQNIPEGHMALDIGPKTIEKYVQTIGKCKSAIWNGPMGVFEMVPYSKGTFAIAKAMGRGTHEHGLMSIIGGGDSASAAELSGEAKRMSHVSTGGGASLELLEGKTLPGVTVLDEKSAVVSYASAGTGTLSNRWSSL

For `FC(F)(F)COCC(F)(F)F`, the Potency result in experiment [1] was “inactive”. With `O=C(O)CC/C=C\CC[C@@H]1[C@@H](N2CCCCC2)[C@@H](O)C[C@@H]1OCc1ccc(-c2ccccc2)cc1`, the Potency entry in experiment [1] was “inactive”. On the same count and under the same terms, for `CC(=O)NCCCS(=O)(=O)O` the value was “inactive”. For `CC(C)CCC[C@@H](C)[C@H]1CC[C@H]2[C@@H]3CC[C@@H]4C[C@H](O)CC[C@]4(C)[C@H]3CC[C@]12C`, the Potency result in experiment [1] was “inactive”. Take `Oc1ccc(/C=C/c2cc(O)cc(O)c2)cc1`: the outcome in experiment [2], in experiment [3], in experiment [4], in [5], in [6] and in experiment [7] was inactive. Further, the result in [8] and in experiment [9] was inactive. For the same compound, the viability change in experiment [2] is -6.91%. Besides, the Potency result in experiment [1] is “inactive”. For the same compound, the Potency in experiment [10] is 31.6 µM [inhibitor] (active). Turning to `CC(=O)c1ccc2c(c1)N(CCCN1CCN(CCO)CC1)c1ccccc1S2`, the Potency entry in experiment [1] was “inactive”. Same read-out and setting: for `CC(=O)N=c1sc(S(N)(=O)=O)nn1C` the value was “inactive”; for `c1ccc2c(c1)Sc1ccccc1N2CCN1CCCC1`, “inactive”. Consider `O=C(NCCNCC(O)COc1ccc(O)cc1)N1CCOCC1` (stereo not given), for which the outcome in experiment [3] and in experiment [4] was inactive. Besides, the Potency entry in experiment [1] is “inactive”. As to `C[Se]CC[C@H](N)C(=O)O`, in experiment [1], the Potency entry was “inactive”. Take `C[C@@](Cc1ccc(O)c(O)c1)(NN)C(=O)O`: the compound was called inactive in experiment [3], in [4] and in [9]. In experiment [1], the Potency result is “inactive”. Consider `O=[n+]1ccn([O-])c2ccccc21`, for which, in experiment [1], the Potency result is “inactive”.

As to `OC/C=C/c1ccccc1`, the Potency entry in experiment [1] was “inactive”. Take `CC(=O)Nc1ccc(OC(C)=O)cc1`: in [1], the Potency entry is “inactive”.

As for `O=c1[nH]c(=O)n([C@H]2C[C@H](O)[C@@H](CO)O2)cc1/C=C/Br`, the compound was called inactive in experiment [3] and in experiment [4]. Moreover, the Potency result in experiment [1] is “inactive”. Consider `CCc1ccc(S(=O)(=O)O)cc1`, for which the Potency entry in [1] was “inactive”. Still for that read-out and setting: for `CCOC(=O)c1c[nH]c2cc(OCC(C)C)c(OCC(C)C)cc2c1=O` the value was “inactive”; for `O=C(O)CCC/C=C\C[C@@H]1[C@@H](/C=C/[C@@H](O)COc2cccc(C(F)(F)F)c2)[C@H](O)C[C@@H]1O`, “inactive”.
